PubChem BioAssay (Tox21)
Records with an inconclusive call do not appear. The source made the active and inactive calls. Unless noted, the call rests on the fitted dose curve; in most records, active means well fitted curve in the direction sought with a large enough effect in the repeat runs; inconclusive means weak or mixed curves; inactive means flat fitted curve, though single readings scatter.

How the values were obtained:
[1] = qHTS assay to test for compound auto fluorescence at 535 nm (green) in HEK293 cells (AID 720680)
[2] = qHTS assay to test for compound auto fluorescence at 460 nm (blue) in HEK293 cell free culture (AID 720681)
In short: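 Test compounds were pinned into cell-free culture medium (DMEM with 10% FBS) and fluorescence was read directly at Ex/Em 405/460 nm. Signals were expressed as fluorescence equivalents of triamterene, with DMSO vehicle as control.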

[3] = qHTS assay to test for compound auto fluorescence at 535 nm (green) in HEK293 cell free culture (AID 720682)
In short: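 DMEM + 10% FBS, cell-free; cpd or DMSO pinned in; Ex485/Em535 read; output as fluorescein-equivalent signal.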

[4] = qHTS assay to test for compound auto fluorescence at 590 nm (red) in HepG2 cell free culture (AID 720684)
In short: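 Red fluorescence (540 nm excitation, 590 nm emission) was measured after compound transfer into cell-free MEM supplemented with 10% FBS. Values are equivalencies against Rose Bengal sodium.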

[5] = qHTS assay to test for compound auto fluorescence at 460 nm (blue) in HepG2 cell free culture (AID 720685)
In short: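 Compound (23 nL) or DMSO pinned into cell-free MEM with 10% FBS; blue fluorescence read at 405/460 nm excitation/emission, expressed as auto-fluorescence equivalency to triamterene.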

[6] = qHTS assay to test for compound auto fluorescence at 535 nm (green) in HepG2 cell free culture (AID 720686)
[7] = qHTS assay to test for compound auto fluorescence at 460 nm (blue) in HepG2 cells (AID 720687)
In short: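 Cells (2,000/well in MEM with 10% FBS) attached overnight at 37 C, then were exposed to compound or DMSO for 1 hr at 37 C, 5% CO2. Fluorescence read at Ex/Em 405/460 nm, expressed as triamterene-equivalent signal.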

[8] = molecular target: Glucocorticoid receptor (Homo sapiens) (UniProt P04150); experiment: qHTS assay to identify small molecule agonists of the glucocorticoid receptor (GR) signaling pathway (AID 720691; active means well fitted activation curve with a large enough effect in the signal ratio in the repeat runs, not every such curve was filed as active; the % refers to the signal ratio)
Glucocorticoid receptor (Homo sapiens), sequence (P04150 whole entry, looked up): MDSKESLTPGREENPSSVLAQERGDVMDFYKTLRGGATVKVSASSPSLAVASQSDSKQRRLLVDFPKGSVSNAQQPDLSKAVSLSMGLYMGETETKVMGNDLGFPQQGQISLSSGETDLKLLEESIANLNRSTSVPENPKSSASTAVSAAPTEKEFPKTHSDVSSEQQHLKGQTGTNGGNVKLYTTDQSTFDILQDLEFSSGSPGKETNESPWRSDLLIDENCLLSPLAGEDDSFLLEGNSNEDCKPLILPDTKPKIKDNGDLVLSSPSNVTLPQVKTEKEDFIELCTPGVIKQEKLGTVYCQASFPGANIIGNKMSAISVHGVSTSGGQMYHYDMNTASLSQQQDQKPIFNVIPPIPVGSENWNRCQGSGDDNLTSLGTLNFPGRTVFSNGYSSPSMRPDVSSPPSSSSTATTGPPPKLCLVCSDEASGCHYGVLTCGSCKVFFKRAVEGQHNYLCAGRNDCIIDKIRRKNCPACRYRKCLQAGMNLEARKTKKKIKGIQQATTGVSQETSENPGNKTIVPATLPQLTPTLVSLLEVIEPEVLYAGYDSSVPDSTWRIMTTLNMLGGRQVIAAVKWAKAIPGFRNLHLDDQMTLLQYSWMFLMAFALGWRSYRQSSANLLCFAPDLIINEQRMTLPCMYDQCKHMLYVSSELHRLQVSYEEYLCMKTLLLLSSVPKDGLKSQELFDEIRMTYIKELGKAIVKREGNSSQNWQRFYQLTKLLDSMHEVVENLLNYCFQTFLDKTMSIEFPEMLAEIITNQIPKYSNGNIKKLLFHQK
In short: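 Fluorescence intensity from LiveBLAzer B/G FRET substrate (2 h, room temperature) reports beta-lactamase expression driven by the glucocorticoid response element in GR-bla HeLa cells after 18 h compound exposure at 37 C.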

[9] = molecular target: Glucocorticoid receptor (Homo sapiens) (UniProt P04150); experiment: qHTS assay to identify small molecule antagonists of the glucocorticoid receptor (GR) signaling pathway (AID 720692; active means well fitted inhibition curve with a large enough effect in the signal ratio in the repeat runs, not every such curve was filed as active; the % refers to the signal ratio)
In short: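 HeLa GR-bla cells; cmpd + dex 5 nM final, 18 h 37 C; LiveBLAzer B/G FRET substrate 2 h RT; fluorescence intensity read. Antagonist mode, qHTS.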

[10] = qHTS assay to test for compound auto fluorescence at 590 nm (red) in HEK293 cell free culture (AID 720683)
In short: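 Tox21 10K library compounds were pinned into cell-free DMEM with 10% FBS and fluorescence was read at excitation 540 nm. Activity is expressed as Rose Bengal sodium equivalency.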
On the % scale 0 is the no-effect control and ±100 the full control effect.

O=C(O)CNc1ccccc1
inactive: outcome [1] | Potency [2] | outcome [3] | outcome [4] | outcome [5] | outcome [6] | outcome [7] | Potency [8] | Potency [9]

CCN(CCCCOC(=O)c1ccc(OC)c(OC)c1)C(C)Cc1ccc(OC)cc1 (configuration not stated)
inactive: fluorescence, % of fluorescein [1] 0.0099% [at 18.6 µM] | fluorescence, % of fluorescent control [2] 0.0098% [at 18.6 µM] | activity change [3] 0.0553% [at 18.6 µM] | fluorescence, % of fluorescent control [10] -0.0979% [at 18.6 µM] | fluorescence, % of fluorescent control [5] 0.0055% [at 18.6 µM] | fluorescence, % of fluorescein control [6] 0.0076% [at 18.6 µM] | fluorescence, % of fluorescent control [7] 0.0432% [at 18.6 µM] | Potency [8] | Potency [9]

C=CC(C)CCC=C(C)C (configuration not stated)
inactive: outcome [1] | Potency [2] | outcome [3] | outcome [10] | outcome [5] | outcome [6] | outcome [7] | Potency [8] | Potency [9]

O=C(O)c1ccc2cc(O)ccc2c1
inactive: outcome [1] | Potency [2] | outcome [3] | outcome [10] | outcome [5] | outcome [6] | outcome [7] | Potency [8]

CCCCC(CC)COCCC#N (configuration not stated)
inactive: outcome [1] | Potency [2] | outcome [3] | outcome [10] | outcome [5] | outcome [6] | outcome [7] | Potency [8] | Potency [9]

FC(F)(Cl)C(F)(Cl)Cl
inactive: outcome [1] | Potency [2] | outcome [3] | outcome [4] | outcome [5] | outcome [6]

CC(C)(C(=O)O)c1ccc(C(O)CCCN2CCC(C(O)(c3ccccc3)c3ccccc3)CC2)cc1 (configuration not stated)
inactive: outcome [1] | Potency [2] | outcome [3] | outcome [10] | outcome [4] | outcome [5] | outcome [6] | Potency [8] | Potency [9]

O=C(N[C@@H](Cc1ccccc1)[C@@H](O)C(=O)N1C[C@@H](O)[C@@H](O)C1)c1cc2cc(Cl)ccc2[nH]1
inactive: outcome [1] | Potency [2] | outcome [3] | outcome [10] | outcome [5] | outcome [6] | outcome [7]

COc1cc(C)c(Cc2cnc(N)nc2N)cc1OC
inactive: outcome [1] | Potency [2] | outcome [3] | outcome [10] | outcome [5] | outcome [6] | outcome [7] | Potency [8] | Potency [9]

CC/C=C\CCO
inactive: outcome [1] | Potency [2] | outcome [3] | outcome [10] | outcome [4] | outcome [5] | outcome [6] | outcome [7] | Potency [8] | Potency [9]

CCn1nc(Cc2ccccc2)cc1C1CCN(C[C@H]2C[C@H](N(C)[C@@H](C(=O)O)C(C)C)C[C@@H]2c2cccc(F)c2)CC1
inactive: outcome [1] | Potency [2] | outcome [3] | outcome [10] | outcome [5] | outcome [6] | outcome [7] | Potency [8] | Potency [9]

O=C(O)c1cccc(C(=O)O)c1C(=O)O
inactive: outcome [1] | Potency [2] | outcome [3] | outcome [10] | outcome [4] | outcome [5] | outcome [6] | Potency [8] | Potency [9]

O=C1c2ccccc2C(=O)C1c1ccc2cc(S(=O)(=O)O)cc(S(=O)(=O)O)c2n1
inactive: outcome [1] | Potency [2] | outcome [3] | outcome [10] | outcome [4] | outcome [5] | outcome [6] | Potency [8]

CCCCOC(=O)CC#N
inactive: outcome [1] | Potency [2] | outcome [3] | outcome [10] | outcome [5] | outcome [6] | outcome [7]

O=C1OC(=O)C2CC=CCC12 (configuration not stated)
inactive: outcome [1] | Potency [2] | outcome [3] | outcome [10] | outcome [5] | outcome [6] | outcome [7] | Potency [8] | Potency [9]

C[C@]12CCC(=O)C=C1[C@@H]1C[C@@H]1[C@H]1[C@@H]3[C@@H]4C[C@@H]4[C@@]4(CCC(=O)O4)[C@@]3(C)CC[C@@H]12
inactive: outcome [1] | Potency [2] | outcome [3] | outcome [4] | outcome [5] | outcome [6] | outcome [7]

Nc1ccc(C(=O)Oc2ccccc2)c(O)c1
inactive: outcome [1] | Potency [2] | outcome [3] | outcome [10] | outcome [4] | outcome [5] | outcome [6] | Potency [8] | Potency [9]

CCCCCO
inactive: outcome [1] | Potency [2] | outcome [3] | outcome [4] | outcome [5] | outcome [6] | outcome [7] | Potency [8] | Potency [9]

Nc1cccc2c(=O)[nH][nH]c(=O)c12
inactive: outcome [1] | Potency [2] | outcome [3] | outcome [10] | outcome [5] | outcome [6] | outcome [7] | Potency [8] | Potency [9]

CC1(C)[C@@H]2CC[C@]3(C2)[C@@H]1C(=O)CCC3(C)C
inactive: outcome [1] | Potency [2] | outcome [3] | outcome [4] | outcome [5] | outcome [6] | outcome [7]

CC(CN=Cc1ccccc1O)N=Cc1ccccc1O (configuration not stated)
inactive: outcome [1] | Potency [2] | outcome [3] | outcome [4] | outcome [5] | outcome [6] | outcome [7] | Potency [8]

CC(C)(O)C(=O)O
inactive: outcome [1] | Potency [2] | outcome [3] | outcome [10] | outcome [4] | outcome [5] | outcome [6] | Potency [8] | Potency [9]

C/C=C1\[C@H]2C=C(C)C[C@]1(N)c1ccc(=O)[nH]c1C2
inactive: outcome [1] | Potency [2] | outcome [3] | outcome [10] | outcome [5] | outcome [6] | outcome [7] | Potency [8] | Potency [9]

CC(C)CC(C)(C)C
inactive: outcome [1] | Potency [2] | outcome [3] | outcome [4] | outcome [5] | outcome [6] | outcome [7] | Potency [8]

Cc1cc(N)n(-c2ccccc2)n1
inactive: outcome [1] | Potency [2] | outcome [3] | outcome [10] | outcome [5] | outcome [6] | outcome [7]

CCCCCC1CCC(=O)O1 (configuration not stated)
inactive: outcome [1] | Potency [2] | outcome [3] | outcome [10] | outcome [4] | outcome [5] | outcome [6] | Potency [8] | Potency [9]

CCCc1ccc(OC)cc1
inactive: outcome [1] | Potency [2] | outcome [3] | outcome [10] | outcome [4] | outcome [5] | outcome [6] | Potency [8] | Potency [9]
